Among all 52,000 compounds or so, about 4,300 (8.3%) were called active. The full list was thinned out, with actives kept by preference. A number with no mark means an inactive call. Rule as the data show it: active = survival mostly below about 52% (no sharp cut-off); inactive = mostly above about 56%.

For 93 compounds, survival results are on record in PubChem BioAssay AID463173 (ICCB-Longwood Screening Facility, Harvard Medical School, 2010).

In this test the test system is DeltatarO mutant. Nature of the test: growth inhibition of S. aureus wild type versus tarO mutant, primary screen, teichoic acid synthesis inhibitors, RN4220, OD600 (AID 463173). The note with it: OD600, 18 h, hits give low values, screened at 18.75 µg/mL (by protocol).
In the case of `Cc1ccc(CSc2nc(N)cc(N)n2)cc1`, the survival was 114%.

As to `COc1cccc(C(c2sc3nc(-c4ccco4)nn3c2O)N2CCC(C)CC2)c1` (stereo not drawn), the survival was 78%.

Regarding `COC(=O)c1c(SC)nc2ccccc2c1OCc1cc(C)ccc1C`, the survival was 144%.

Consider `Fc1ccc(-c2cn3cc(Cc4ccccc4)sc3n2)cc1`, for which the survival is 81%.

In the case of `CCOc1ccc(NC(=O)CSc2ccc(-c3sc(-c4ccccc4)nc3C)nn2)cc1`, the survival is 15% (active).

In the case of `CCC(=O)Nc1ccccc1-c1nc2ccccc2n(C(C)C(=O)Nc2cccc(Cl)c2C)c1=O` (stereo not drawn), the survival is 42% (active).

For the compound `Cc1cccc(Nc2nn3c(=O)c4cc5c(cc4nc3s2)OCO5)c1`, the survival was 116%.

As for `CCCCCCn1c(/C=C/c2ccccc2)nc2ccccc21`, the survival is 1% (active).

Consider `O=C(Nc1ccc2nc(SCCOc3ccccc3)sc2c1)c1ccco1`, for which the survival is 99%.

For `CCC1CCCCN1S(=O)(=O)c1ccc(NC(=O)c2cc(=O)c3c(C)cc(C)cc3o2)cc1` (stereo not drawn), the survival is 45%.

For `O=C(COC(=O)c1ccccn1)Nc1ccccc1`, the survival is 101%.

For the compound `COc1ccc(-c2cc(C(F)(F)F)nc(SCCC(=O)Nc3ccccc3F)n2)cc1`, the survival is 77%.

For the compound `COc1ccc(C(=O)NNc2ncnc3c2cnn3-c2ccccc2)cc1`, the survival is 92%.

As to `COc1ccc(NC(=O)C2=C(C)Nc3nc(SCc4ccccc4)nn3C2c2cc(OC)ccc2OC)cc1` (stereo not drawn), the survival is 78%.

As for `COC(=O)C(Cc1c[nH]c2ccccc12)NC(=O)COc1cccc(C)c1` (stereo not drawn), the survival is 65%.

Turning to `CCOc1ccc(NC(=O)c2c(NC(=O)c3ccncc3)sc3c2CCC(C(C)(C)C)C3)cc1` (stereo not drawn), the survival is 113%.

For the compound `Cc1nn(-c2ccccc2)c(OC(=O)c2ccc(Cl)cc2)c1S(=O)(=O)c1ccccc1`, the survival was 79%.

Consider `CCCN(Cc1cc2cc(C)ccc2[nH]c1=O)C(=O)c1cccc(Cl)c1`, for which the survival was 73%.

With `CCc1ccc(NC(=O)N(Cc2c[nH]c3ccccc23)C2CCCCC2)cc1`, the survival was 84%.

Take `N#CC(C#N)=CC1=C(N2CCCC2)CCCC1`: the survival was 89%.

Regarding `O=C(CC1C(=O)N(c2ccccc2)C(=O)N1CCC1=CCCCC1)Nc1ccc(F)cc1` (stereo not drawn), the survival is 48%.

Consider `Cc1cc(C)cc(NC(=O)Cn2nnc(C(=O)Nc3cc(C)cc(C)c3)c2N)c1`, for which the survival is 74%.

Consider `CC(C)c1nc2ccccn2c1NC1CCCCC1`, for which the survival is 102%.

For the compound `CN1CCN(C(CNC(=O)C(=O)Nc2ccc(Cl)cc2)c2cccnc2)CC1` (stereo not drawn), the survival is 86%.

For the compound `Cc1ccc2nc(CSc3nnc(NC(=O)COc4ccccc4)s3)cc(=O)n2c1`, the survival was 67%.

Consider `COc1cc(NS(=O)(=O)c2ccc3c(c2)CCCN3C(C)=O)cc(OC)c1OC`, for which the survival was 89%.

Turning to `CCC(=O)N1CCc2cc(CNC(=O)c3cccc(N(C)C)c3)ccc21`, the survival was 84%.

Turning to `COc1ccc(N(Cc2ccccc2)C(=O)c2nc(SC)ncc2Cl)cc1`, the survival is 99%.

As for `COCC(=O)NC1CCN(Cc2nnnn2Cc2ccc3c(c2)OCO3)CC1`, the survival was 87%.

Take `Cc1c(C(=O)N2CCOCC2)sc(NC(=O)c2ccc3c(c2)OCO3)c1C#N`: the survival is 90%.

Turning to `Cc1ccc(Cn2c(CCNC(=O)c3cccc(C)c3)nc3ccccc32)cc1`, the survival is 60%.

As for `COc1ccc(Cl)cc1NC(=O)c1cc2ccccn2n1`, the survival is 124%.

Regarding `COc1cccc(-c2nc(SCc3cc(=O)c4cc(Cl)ccc4[nH]3)n[nH]2)c1`, the survival is 94%.

For `Cc1ccc(-c2cn3c(n2)sc2cc(C(=O)NCCCc4ccccc4)ccc23)c(C)c1`, the survival was 48%.

As to `CCCCOC(=O)OC1CCS(=O)(=O)C1` (stereo not drawn), the survival is 66%.

For the compound `COc1cccc(/C=C/c2nc(C#N)c(NCCc3ccccc3)o2)c1`, the survival was 90%.

On to `O=C1[C@@H]2CSC(c3ccc(F)cc3)N2C(=O)N1c1ccc(Cl)cc1` (stereo partly drawn), for which the survival is 76%.

In the case of `COc1ccc(-c2noc(CSc3nnc(-c4ccncc4)n3-c3ccc(C)cc3)n2)cc1`, the survival is 55%.

Take `COc1ccc2cc(CN(Cc3nnnn3Cc3ccccc3)C3CCCC3)c(=O)[nH]c2c1`: the survival is 96%.

In the case of `CC(=O)N1CCN(CCN2C(=O)C3C4c5ccccc5C(c5ccccc54)C3C2=O)CC1` (stereo not drawn), the survival is 94%.

As for `C=CCc1cccc2cc(-c3nc4ccc(C)cc4[nH]3)c(=O)oc12`, the survival was 0% (active).

In the case of `CCCOc1ccccc1C(=O)N1CCC(c2nc3ccccc3s2)CC1`, the survival is 63%.

For the compound `CCc1ccc(NC(=O)CC2C(=O)N(c3cccc(C)c3)C(=O)N2Cc2ccc(F)cc2)cc1` (stereo not drawn), the survival is 89%.

Take `CCCCNc1cc(NC2CCCCC2)c2c3c(onc13)-c1ccccc1C2=O`: the survival was 92%.

With `CCOc1ccc(NC(=O)CSc2ncc3c(n2)-c2ccccc2N(C)S3(=O)=O)cc1`, the survival is 75%.

In the case of `N#CCCCn1c(=O)oc2ccccc21`, the survival was 100%.

As for `O=C(NCc1ccc(F)cc1)C(=O)Nc1ccc2nc3n(c(=O)c2c1)CCCCC3`, the survival was 94%.

Regarding `Cc1ccc(CNC(=O)C(=O)NCC(c2cccs2)S(=O)(=O)c2ccc(C)cc2)cc1` (stereo not drawn), the survival is 98%.

Turning to `COc1ccc(NC(=O)c2ccco2)cc1NC(=O)C(C)C`, the survival is 84%.

Turning to `Clc1ccc(OCc2nc3ccccc3n2Cc2ccccc2)c(Cl)c1`, the survival is 14% (active).

In the case of `Cc1nc2c(c(C)nn2-c2ccccc2)c(C)c1CCC(=O)NCc1ccccc1`, the survival is 70%.

As for `COc1ccc(/C=C/C(=O)Nc2ccc(Cl)c(Cl)c2)cc1OC`, the survival is 18% (active).

As for `COc1cccc(N2CCN(c3ncnc4onc(-c5ccc(F)cc5)c34)CC2)c1`, the survival was 83%.

For the compound `Cc1ccc(NC(=O)Cn2c(=O)ccc3cc(S(=O)(=O)N4CCC(C)CC4)ccc32)cc1Cl`, the survival was 74%.

For `Cc1noc2ncnc(N3CCCC(C(=O)NCCC(C)C)C3)c12` (stereo not drawn), the survival is 88%.

For `C=Cc1ccc(Cn2nc(-c3ccc(C)cc3)ccc2=O)cc1`, the survival was 35% (active).

`OCCN(CCO)c1ncnc2c1cnn2-c1ccc(F)cc1`: the survival is 6% (active).

`COc1ccccc1-c1nnc(SCC(=O)c2ccc(F)cc2)n1-c1ccccc1`: the survival was 6% (active).

Take `CCN(C(=O)c1cc2c(s1)-c1ccccc1OC2)c1cc(Cl)ccc1OC`: the survival is 15% (active).

As to `COc1ccc(CC(C(=O)O)c2ccccc2)cc1` (stereo not drawn), the survival is 65%.

Turning to `CCOc1cc(C2c3c(-c4ccccc4O)n[nH]c3C(=O)N2Cc2cccnc2)ccc1O` (stereo not drawn), the survival is 93%.

For the compound `Cc1ccccc1COC(=O)c1nn(-c2ccccc2)nc1N`, the survival was -1% (active).

As to `Cc1ccc(CNC(=O)CSc2c3c(nc4ccc(Cl)cc24)CCCC3)cc1`, the survival was 76%.

Consider `Cc1cccc(NC(=O)c2ccc(N(Cc3ccccc3)S(C)(=O)=O)cc2)c1`, for which the survival was 48% (active).

On to `Cc1c(C(=O)OC(C)C)sc(NC(=O)C2c3ccccc3Oc3ccccc32)c1C(=O)OC(C)C`, for which the survival was 80%.

On to `Cc1ccc(CN(C(=O)COc2ccc(C(C)C)cc2)C2CCS(=O)(=O)C2)o1` (stereo not drawn), for which the survival is 87%.

Take `COc1ccc(CNC(=O)CCC2N=C3c4ccccc4N=C(SCc4ccc(F)cc4)N3C2=O)cc1` (stereo not drawn): the survival is 83%.

In the case of `Cc1cc(C)c2c(=O)[nH]c(SCC(=O)NCCc3ccccc3)nc2n1`, the survival is 61%.

Take `CCCCC(CC)CNC(=O)CCCc1nnc2n(CCC)c(=O)c3sccc3n12` (stereo not drawn): the survival is 75%.

`COc1ccccc1CNC(=O)c1ccc(Cn2c(SCc3ccccc3)nc3cccnc32)cc1`: the survival was 37% (active).

For `CCCCc1cc(=O)oc2cc(C)c3c(C(C)(C)C)coc3c12`, the survival was 102%.

As for `CCOc1ccc(-c2cc3nc(C4CCN(C(=O)OC(C)(C)C)CC4)c(C(=O)Nc4cccc(C(F)(F)F)c4)cn3n2)cc1`, the survival is 79%.

With `COc1cccc(NC(=O)Cn2c(=O)n(-c3cccc(OC)c3)c(=O)c3c4c(sc32)CCCC4)c1`, the survival is 107%.

For `Cc1cccc(OCC(=O)Nc2ccccc2OCc2cc(=O)n3cc(C)ccc3n2)c1`, the survival is 94%.

Take `COc1cccc(NC(=O)c2csc3c2CCCCC3)c1`: the survival is 37% (active).

`CN(C)C(=O)c1ccc2c(c1)N(CC(=O)NCc1ccc(F)cc1)C(=O)C1CCCCN21` (stereo not drawn): the survival is 74%.

As to `O=C(/C=C/c1cn(CC(O)CN2CCCCCC2)c2ccccc12)c1ccc(Br)cc1` (stereo not drawn), the survival is -3% (active).

For the compound `O=C(Cc1ccccc1)Nc1sc2c(c1C(=O)Nc1ccc(Cl)cc1)CCCC2`, the survival was 47%.

As to `CCc1nnc2c(N3CCN(c4cccc(C(F)(F)F)c4)CC3)nc3ccccc3n12`, the survival was 108%.

As to `CCOC(=O)C1CCCN(c2c3c(nc4cc(-c5ccc(F)cc5)nn24)CCCC3)C1` (stereo not drawn), the survival was 76%.

With `Clc1ccc(C(c2ccccc2)c2c[nH]c3ccccc23)s1` (stereo not drawn), the survival was -3% (active).

As to `CCCn1c2ccccc2c2cnn(CC(=O)NC(C)CC)c(=O)c21` (stereo not drawn), the survival is 72%.

In the case of `CCOc1ccc(CN(CCc2ccc3c(c2)OCO3)Cc2cc(OC)c(OC)cc2OC)cc1`, the survival is 44%.

In the case of `COc1cccc(NS(=O)(=O)c2ccc3[nH]cc(C(=O)NCCc4ccccc4)c(=O)c3c2)c1`, the survival was 83%.

On to `O=C(NCc1ccc(Cl)cc1)C(=O)NCC(c1cccnc1)N1CCN(c2ccccc2)CC1` (stereo not drawn), for which the survival is 47%.

As to `CC1Cc2cc(S(=O)(=O)CCC(=O)Nc3ccc(OC(F)(F)F)cc3)ccc2N1C(=O)C1CC1` (stereo not drawn), the survival is 85%.

Regarding `CC(=O)Nc1nonc1-c1nnc(SCc2ccccc2C)n1C`, the survival is 42% (active).

Consider `COc1ccc(-c2noc(CCC(=O)N(C)c3ccccc3C)n2)cc1`, for which the survival is 80%.

In the case of `CCOc1ccc(N(CC(=O)Nc2cc(C)ccc2C)S(=O)(=O)c2c(C)[nH]c(=O)[nH]c2=O)cc1`, the survival is 69%.

Turning to `O=C(Cn1c(SCCOc2ccccc2Cl)nc2ccccc21)N1CCCCC1`, the survival is 34% (active).

Consider `O=c1c2oc3ccccc3c2n(Cc2ccccc2Cl)c(=O)n1Cc1ccc2c(c1)OCO2`, for which the survival was 65%.

For `CN(C)CCCN(C(=O)c1ccc2c(c1)OCCO2)c1nc2ccccc2s1`, the survival is 94%.

For `CC(C)OC(=O)/C(C#N)=C/c1ccc(-c2ccc(Cl)c(Cl)c2)o1`, the survival was 72%.
